Data published in PubChem BioAssay (NCATS).
Results filed as inconclusive are left out. Values without a mark were called inactive. The source made the active and inactive calls. Calls come from the whole dose curve; as a rule, active = well fitted curve in the direction sought with a large enough effect; inconclusive = small, poorly fitted or top-dose-only effect, or another doubt; inactive = no such curve, though single readings can be large; an effect the other way counts as inactive or inconclusive. Residues, ends and D or L forms follow the SMILES beside them. *: point of attachment. Cbz = O=C(OCc1ccccc1)*

How the values were obtained:
[1] = system: Zika virus NS2B-NS3 protease; assay: Primary screen GU AMC qHTS for Zika virus inhibitors (AID 1347154); note: nearly all actives have a fitted effect of over 70% in size; note: potency is the fitted concentration of half-maximal effect;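 for activity change, negative = inhibition: 0% = no-inhibitor control and -100% = no-enzyme control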
In short: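 Unlinked Zika NS2B hydrophilic domain/NS3 protease domain noncovalent complex (25 nM final) in 10 mM Tris-HCl pH 8.0, 0.01% Tween 20, with AMC peptide substrate. Fluorescence (ex 340, em 450 nm) change over 15 min, room temperature; percent inhibition fitted to 4-parameter Hill equation.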

[2] = molecular target: Lysine-specific demethylase 5B (Homo sapiens) (UniProt Q9UGL1); assay: Optimization screen for KDM5B Histone Demethylases FDH coupled qHTS against the LOPAC library (AID 1347166); details: KDM5B demethylation, FDH-coupled NADH fluorescence (FDH is formaldehyde dehydrogenase); at 57.5 µM (top of the series); note: 0% is about no effect
Lysine-specific demethylase 5B (Homo sapiens), sequence (Q9UGL1 whole entry, looked up): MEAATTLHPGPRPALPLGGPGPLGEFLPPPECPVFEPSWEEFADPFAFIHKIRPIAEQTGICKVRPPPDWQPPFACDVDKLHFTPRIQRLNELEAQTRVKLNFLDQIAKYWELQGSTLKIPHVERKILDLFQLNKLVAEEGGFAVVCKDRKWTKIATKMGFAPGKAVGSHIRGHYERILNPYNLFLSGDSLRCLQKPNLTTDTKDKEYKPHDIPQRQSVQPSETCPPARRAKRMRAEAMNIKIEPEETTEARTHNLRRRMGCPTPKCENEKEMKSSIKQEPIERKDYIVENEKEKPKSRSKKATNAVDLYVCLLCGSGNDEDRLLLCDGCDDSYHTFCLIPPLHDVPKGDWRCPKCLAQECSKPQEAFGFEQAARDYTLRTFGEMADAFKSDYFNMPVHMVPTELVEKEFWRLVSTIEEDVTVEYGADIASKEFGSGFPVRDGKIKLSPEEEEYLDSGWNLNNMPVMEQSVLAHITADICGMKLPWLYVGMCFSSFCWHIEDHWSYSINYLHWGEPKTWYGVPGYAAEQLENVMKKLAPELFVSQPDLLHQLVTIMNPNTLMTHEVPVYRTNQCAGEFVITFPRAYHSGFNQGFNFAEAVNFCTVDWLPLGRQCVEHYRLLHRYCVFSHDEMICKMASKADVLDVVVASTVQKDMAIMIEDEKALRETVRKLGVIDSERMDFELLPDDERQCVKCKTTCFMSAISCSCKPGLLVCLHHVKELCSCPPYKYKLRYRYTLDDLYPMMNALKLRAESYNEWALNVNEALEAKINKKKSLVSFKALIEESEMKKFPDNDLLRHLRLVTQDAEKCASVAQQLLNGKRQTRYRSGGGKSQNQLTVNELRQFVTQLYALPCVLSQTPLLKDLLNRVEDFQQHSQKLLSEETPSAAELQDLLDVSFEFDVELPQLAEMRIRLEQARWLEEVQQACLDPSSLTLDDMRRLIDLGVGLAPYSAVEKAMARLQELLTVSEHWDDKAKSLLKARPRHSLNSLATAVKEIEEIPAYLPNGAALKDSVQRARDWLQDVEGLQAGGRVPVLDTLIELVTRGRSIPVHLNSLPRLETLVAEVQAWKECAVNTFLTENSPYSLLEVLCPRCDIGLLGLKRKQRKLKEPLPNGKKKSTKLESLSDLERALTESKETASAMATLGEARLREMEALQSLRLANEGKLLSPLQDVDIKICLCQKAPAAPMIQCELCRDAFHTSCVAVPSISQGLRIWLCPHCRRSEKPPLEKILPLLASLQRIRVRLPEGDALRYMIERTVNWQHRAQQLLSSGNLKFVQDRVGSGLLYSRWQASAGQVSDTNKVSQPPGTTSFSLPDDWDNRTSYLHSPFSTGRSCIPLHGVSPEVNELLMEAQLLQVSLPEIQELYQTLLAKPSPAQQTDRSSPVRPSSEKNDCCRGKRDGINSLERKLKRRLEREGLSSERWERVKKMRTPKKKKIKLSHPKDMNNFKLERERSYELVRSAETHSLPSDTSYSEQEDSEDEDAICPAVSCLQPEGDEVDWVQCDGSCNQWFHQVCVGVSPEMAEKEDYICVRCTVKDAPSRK
In short: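 KDM5BDeltaAP (200nM final) preincubated 10 min with compound, then 12.5uM H3K4Me3, 25uM a-ketoglutarate, ascorbate, Fe(II), NAD+ and FDH added; 50mM HEPES pH 7.5, 0.01% Tween-20. NADH fluorescence (340/450 nm) change over 30 min, room temperature.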

[3] = system: Zika virus NS2B-NS3 protease (linked construct); assay: Primary screen NINDS Rhodamine qHTS for Zika virus inhibitors (AID 1347160); note: % is set by controls: 0 for no effect and ±100 for the full control effect; nearly all actives have a fitted effect of over 55% in size
In short: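 Purified NS2B-NS3 protease with the NS2B hydrophilic domain joined by a flexible linker (25 nM) in 10 mM Tris-HCl pH 8.0, 0.01% Tween 20, preincubated 15 min at RT with compound; Rhodamine110 peptide substrate 1.5 µM; fluorescence change over 15 min; 4-parameter Hill fit.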

[4] = OV-KATE Cancer Cell Toxicity qHTS against the NCATS CANVASS Library (AID 1347345); note: % is set by controls: 0 for no effect and ±100 for the full control effect
In short: (§1)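 Following a 4 h pre-incubation of 1000 seeded cells, compounds were pinned in an 11-pnt dilution series and left for 72 h; viability then came from CellTiter-Glo.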

[5] = HPAF-II Cancer Cell Toxicity qHTS against the NCATS CANVASS Library (AID 1347346); note: % is set by controls: 0 for no effect and ±100 for the full control effect; nearly all actives have a fitted effect of over 55% in size
In short: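 Cytotoxicity in HPAF-II pancreatic cancer cells: 72 h treatment across 11 concentrations, ATP-based CellTiter-Glo luminescence endpoint.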

[6] = UWB1.289 Cancer Cell Toxicity qHTS against the NCATS CANVASS Library (AID 1347347); details: outcome: dose series up to 38.3 µM; note: % is set by controls: 0 for no effect and ±100 for the full control effect; nearly all actives have a fitted effect of over 60% in size
In short: as §1

[7] = OV-SAHO Cancer Cell Toxicity qHTS against the NCATS CANVASS Library (AID 1347348); note: % is set by controls: 0 for no effect and ±100 for the full control effect; nearly all actives have a fitted effect of over 55% in size
In short: as §1

[8] = Panc-1005 Cancer Cell Toxicity qHTS against the NCATS CANVASS Library (AID 1347349); note: % is set by controls: 0 for no effect and ±100 for the full control effect; nearly all actives have a fitted effect of over 60% in size
In short: as §1

[9] = SW1088 Cancer Cell Toxicity qHTS against the NCATS CANVASS Library (AID 1347350); details: outcome: dose series up to 76 µM; note: nearly all actives have a fitted effect of over 75% in size
In short: as §1

[10] = U-118MG Cancer Cell Toxicity qHTS against the NCATS CANVASS Library (AID 1347351); note: % is set by controls: 0 for no effect and ±100 for the full control effect
In short: as §1

[11] = COV-362 Cancer Cell Toxicity qHTS against the NCATS CANVASS Library (AID 1347352); note: % is set by controls: 0 for no effect and ±100 for the full control effect
In short: (§2)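 qHTS cytotoxicity: compounds tested in 11 concentrations on 1000 seeded cells per well over 72 h; bortezomib served as control; signal from CellTiter-Glo luminescence.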

[12] = A2780 Cisplatin Sensitive Ovarian Cancer Cell Toxicity qHTS against the NCATS CANVASS Library (AID 1347353); details: A2780 ovarian cancer viability, ATPLite luminescence, 72 h; at 91.4 µM (top of the series) unless noted; note: nearly all actives have a fitted effect of over 60% in size
In short: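 Seventy-two-hour exposure of cisplatin-sensitive A2780 ovarian cells to an 11-concentration qHTS series; cytotoxicity is inferred from loss of ATPLite luminescence. Bortezomib titration served as positive control.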

[13] = UWB1.289-WTBRCA1 Cancer Cell Toxicity qHTS against the NCATS CANVASS Library (AID 1347354); details: UWB1.289-WTBRCA1 viability, CellTiter-Glo luminescence, 72 h; at 76 µM (top of the series) unless noted
In short: as §2

[14] = HEK-293 Cancer Cell Toxicity qHTS against the NCATS CANVASS Library (AID 1347355); details: outcome: dose series up to 91.4 µM; note: nearly all actives have a fitted effect of over 65% in size
In short: as §2

For `CC[N+](CC)(CC)CC(=O)Nc1c(C)cccc1C`, the Potency [1] was “inactive” and the activity, negative = inhibition [2] was -1.53%.
With `N[C@H](C(=O)O)[C@H]1C[C@@H]1C(=O)O` the Potency [1] was “inactive” and the activity, negative = inhibition [2] was -7.37%.
For `NCCCNCCCCNCCCN`, the Potency [1] was “inactive” and the activity, negative = inhibition [2] was -4.41%.
With `N[C@H](C(=O)O)c1cc(O)cc(O)c1` the Potency [1] was “inactive” and the activity, negative = inhibition [2] was -24%.
In the case of `N[C@@H](CS(=O)O)C(=O)O`, the Potency [1] is reported as “inactive” and the activity, negative = inhibition [2] is reported as -4.61%.
In the case of `CCSC(=N)N`, the Potency [1] is reported as “inactive” and the activity, negative = inhibition [2] is reported as -5.42%.
In the case of `CCN(CC)CCOC(=O)c1cc(Cl)c(N)cc1OC`, the Potency [1] is reported as “inactive” and the activity, negative = inhibition [2] is reported as -9.27%.
For `CCCCCCC(=O)OC1CC(C)(C)NC(C)(C)C1`, the Potency [1] was “inactive” and the activity, negative = inhibition [2] was -0.896%.
With `CC(C)[C@H](NC(=O)OCc1ccccc1)C(=O)N[C@H](C=O)Cc1ccccc1` (Cbz-Val-Phe-aldehyde) the Potency [1] was “inactive” and the activity, negative = inhibition [2] was 6.73%.
In the case of `O=C(O)c1cccnc1C(=O)O`, the Potency [1] is reported as “inactive” and the activity, negative = inhibition [2] is reported as 6.25%.
With `CCCCCC(O)CCCC(=O)O` (stereo not drawn) the Potency [1] was “inactive” and the activity, negative = inhibition [2] was -6.03%.
With `COCc1nc2c([nH]1)c(=O)n(C)c(=O)n2CC(C)C` the Potency [1] was “inactive” and the activity, negative = inhibition [2] was -5.87%.
For `NC1C=CC=C(C(=O)O)C1` (stereo not drawn), the Potency [1] was “inactive” and the activity, negative = inhibition [2] was -9.6%.
For `CC1=C(/C=C/C(C)=C/C=C/C(C)=C\C(=O)O)C(C)(C)CCC1`, the Potency [1] was “inactive” and the activity, negative = inhibition [2] was -15.4%.
In the case of `C[C@@]1(C2CCCC2)Cc2cc(OCC(=O)O)c(Cl)c(Cl)c2C1=O`, the Potency [1] is reported as “inactive” and the activity, negative = inhibition [2] is reported as -5.03%.
In the case of `CCCCCCCCCCC(C)(C)C(=O)Nc1c(OC)cc(OC)cc1OC`, the Potency [1] is reported as “inactive” and the activity, negative = inhibition [2] is reported as -22.8%.
For `O=C(O)C1=CCCNC1`, the Potency [1] was “inactive” and the activity, negative = inhibition [2] was -1.96%.
With `CCCCCCCCCCCCCCCCCCOC[C@H](COP(=O)([O-])OCC[N+](C)(C)C)OC` the activity change, negative = inhibition [1] was 2.23% [at 6.83 µM] and the activity, negative = inhibition [2] was 1.42%.
For `O=[N+]([O-])c1cccc2c(Br)[nH]nc12`, the Potency [1] was “inactive” and the activity, negative = inhibition [2] was -1.9%.
Compound `CCCCCCCCCCC/C=C\C(C)(C)/C=C\CCCC(=O)O` has an activity change, negative = inhibition [1] of 13.4% [at 6.83 µM] and an activity, negative = inhibition [2] of -18.4%.
For `Cn1cc(C(=O)OCC2CCN(CCNS(C)(=O)=O)CC2)c2ccccc21`, the Potency [1] was “inactive” and the activity, negative = inhibition [2] was -6.85%.
With `Cc1nc2c(OCc3ccccc3)cccn2c1CC#N` the Potency [1] was “inactive” and the activity, negative = inhibition [2] was 0.134%.
With `CC(/C=C/c1cccc(Oc2ccc(F)cc2)c1)N(O)C(N)=O` (stereo not drawn) the Potency [1] was “inactive” and the activity, negative = inhibition [2] was -9.88%.
In the case of `C=CCn1c(=O)c2c(nc(-c3ccc(S(=O)(=O)O)cc3)n2C)n(C)c1=O`, the Potency [1] is reported as 5.32 µM (active) and the activity, negative = inhibition [2] is reported as -806% (active).
For `CN1CCc2cc(Cl)c(O)cc2[C@@H](c2ccccc2)C1`, the Potency [1] was “inactive” and the activity, negative = inhibition [2] was -3.21%.
For `COc1cc(CC(=O)O)ccc1O`, the Potency [1] was “inactive” and the activity, negative = inhibition [2] was -5.93%.
For `O=C(O)C1=CCNCC1`, the Potency [1] was “inactive” and the activity, negative = inhibition [2] was -12.8%.
In the case of `CNCCNS(=O)(=O)c1cccc2cnccc12`, the Potency [1] is reported as “inactive” and the activity, negative = inhibition [2] is reported as -11.7%.
For `CC(C)NC[C@H](O)COc1ccc(CC(N)=O)cc1`, the Potency [1] was “inactive” and the activity, negative = inhibition [2] was -2.87%.
With `CCCN(CCc1ccccc1)C1CCc2c(O)cccc2C1` (stereo not drawn) the Potency [1] was “inactive” and the activity, negative = inhibition [2] was -0.152%.
With `NC(N)=NC(N)=Nc1cccc(Cl)c1` the Potency [1] was “inactive” and the activity, negative = inhibition [2] was -3.11%.
In the case of `N=C(N)SCCc1cnc[nH]1`, the Potency [1] is reported as “inactive” and the activity, negative = inhibition [2] is reported as -14.3%.
In the case of `Nc1ccc(CCNc2ncnc3c2ncn3C2OC(CO)C(O)C2O)cc1` (stereo not drawn), the Potency [1] is reported as “inactive” and the activity, negative = inhibition [2] is reported as -7.72%.
In the case of `O=C(O)Cc1c[nH]c2ccc(O)cc12`, the outcome [3] is reported as “inactive”, the outcome [4] is reported as “inactive” and the outcome [5] is reported as “inactive”. The outcome [6] was “inactive”, the outcome [7] was “inactive” and the outcome [8] was “inactive”. The outcome [9] was “inactive”, the outcome [10] was “inactive” and the outcome [11] was “inactive”. For the same compound, the outcome [12] was “inactive”, the outcome [13] was “inactive” and the outcome [14] was “inactive”.
For `N=C(N)c1ccc(N)cc1`, the activity, negative = inhibition [2] was -6.1%.
Compound `Nc1ncnc2c1ncn2C1CCCC1` has an activity, negative = inhibition [2] of -3.1%.
For `CSc1nc(N)c2ncn([C@@H]3O[C@H](COP(=O)(O)OP(=O)(O)O)C(O)[C@H]3O)c2n1` (stereo partly drawn), the activity, negative = inhibition [2] was -13.8%.
Work on `N[C@@H](CCCC(=O)O)C(=O)O` yielded an activity, negative = inhibition [2] of -3.82%.
Work on `N=C(N)SCCN` yielded an activity, negative = inhibition [2] of -12%.
For `CCCCCCC/C=C\CCCCCCCCC(=O)O`, the activity, negative = inhibition [2] was -29.9%.
In the case of `COc1ccccc1N1CCN(CCCCNC(=O)c2ccc3ccccc3c2)CC1`, the activity, negative = inhibition [2] is reported as -7.43%.
In the case of `N[C@@H](Cc1ccc(O)c(I)c1)C(=O)O`, the activity, negative = inhibition [2] is reported as -7.59%.
For `O[Si](CCCN1CCCCC1)(c1ccc(F)cc1)C1CCCCC1` (stereo not drawn), the activity, negative = inhibition [2] was -4.4%.
`c1ccc2c(c1)CCC[C@H]2Nc1nc2ccccc2[nH]1` gave an activity, negative = inhibition [2] of -7.62%.
`COc1cc(CNC(=O)CCCCCCC(C)C)ccc1O` gave an activity, negative = inhibition [2] of -17%.
`COc1ccc(C(=O)NCc2cccnc2)cc1C(=O)NCc1cccnc1` gave an activity, negative = inhibition [2] of -3.95%.
With `Fc1ccc(CN(C2=NCCN2)c2c(Cl)cccc2Cl)cc1` the activity, negative = inhibition [2] was 2.64%.
`Nc1ccc2c3c(cccc13)C(=O)NC2=O` gave an activity, negative = inhibition [2] of -16.6%.
Compound `Nc1ncnc2c1nc(Sc1ccc(Cl)cc1)n2[C@H]1OC2COP(=O)(O)O[C@@H]2C1O` (stereo partly drawn) has an activity, negative = inhibition [2] of -0.0945%.
